Experimental data published in PubChem BioAssay (NCATS).
Records with an inconclusive call do not appear. Where a call stands in place of a potency, no number is given. Active and inactive are the calls of the source. Calls follow the shape of the dose curve; as a rule, active = well fitted curve in the direction sought with a large enough effect; inconclusive = small, poorly fitted or top-dose-only effect, or another doubt; inactive = no such curve, though single readings can be large; an effect the other way counts as inactive or inconclusive. Where a SMILES comes first, the peptide text is derived from it. The star is where a group is joined. βNA = c1ccc2cc(N*)ccc2c1; Cbz = O=C(OCc1ccccc1)*

Columns and labels:
[1] = biological target: Glutathione peroxidase 1 (Homo sapiens) (UniProt P07203); test: Primary qHTS Assay for Inhibitors of Recombinant Selenoprotein Glutathione Peroxidase 1 (GPX1) (AID 1845191); also: nearly all actives have a fitted effect of over 65% in size
Summary of the method: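 GR-coupled readout: NADPH consumption tracked by fluorescence, ex 340/em 450 nm, at t=0 and after 15 min at RT. Final mix 10 nM GPX1, 1 mM GSH, 0.5 mM CHP, 0.5 mM NADPH, 100 nM GR, 0.01% BSA, following 30 min enzyme–compound preincubation.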

[2] = biological target: Phospholipid hydroperoxide glutathione peroxidase GPX4 (Homo sapiens) (UniProt P36969); test: Primary qHTS Assay for Inhibitors of Recombinant Selenoprotein Glutathione Peroxidase 4 (GPX4) (AID 1845192); also: nearly all actives have a fitted effect of over 65% in size
Summary of the method: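 Steps: GPX4 plus compound, 30 min RT; add GR/GSH/NADPH master mix; start with cumene hydroperoxide; read 340/450 nm fluorescence at 0 and 15 min. Finals were 200 nM GPX4, 1 mM GSH, 0.5 mM CHP, 0.5 mM NADPH, 100 nM GR.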

[3] = biological target: Luciferin 4-monooxygenase (Photinus pyralis) (UniProt P08659); test: Primary firefly luciferase (FLuc) qHTS assay for identification of artifact compounds. (AID 1845220); also: nearly all actives have a fitted effect of over 60% in size
Summary of the method: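 Enzymatic FLuc inhibition assay: compounds pre-exposed to luciferin/ATP (10 uM each) for 15 min, then purified P. pyralis enzyme at 10 nM added. Read-out: luminescence at 5 min.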

[4] = Primary fluorescence-based thiol-reactive (MSTI) qHTS assay for identification of artifact compounds. (AID 1845221); also: nearly all actives have a fitted effect of over 65% in size; also: potency is read from the fitted curve at half-maximal effect
Summary of the method: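 A multi-concentration qHTS design tested compounds against 4 uM MSTI, pH 7.4 phosphate-buffered saline. Plates were protected from light for 1 h at room temperature before imaging fluorescence.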

Glutathione peroxidase 1 (Homo sapiens), sequence (P07203 whole entry, looked up): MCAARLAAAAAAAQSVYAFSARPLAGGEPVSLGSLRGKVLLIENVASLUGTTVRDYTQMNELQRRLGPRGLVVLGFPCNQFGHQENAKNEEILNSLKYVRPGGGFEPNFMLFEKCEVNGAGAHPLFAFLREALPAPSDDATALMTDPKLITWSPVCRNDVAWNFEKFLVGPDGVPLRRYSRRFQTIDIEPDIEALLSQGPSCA
Phospholipid hydroperoxide glutathione peroxidase GPX4 (Homo sapiens), sequence (P36969 whole entry, looked up): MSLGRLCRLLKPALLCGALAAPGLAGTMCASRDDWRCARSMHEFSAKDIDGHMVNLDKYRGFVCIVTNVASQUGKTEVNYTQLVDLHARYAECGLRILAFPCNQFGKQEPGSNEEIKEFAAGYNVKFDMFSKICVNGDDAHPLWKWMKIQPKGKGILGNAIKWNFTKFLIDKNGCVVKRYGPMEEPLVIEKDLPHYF

Compound	Potency [1]	Potency [2]	Potency [3]	Potency [4]
C[C@@H]1CC[C@]2(C(=O)O)CC[C@]3(C)C(=CCC4[C@@]5(C)C[C@@H](O)[C@H](O)[C@@](C)(CO)C5CC[C@]43C)C2[C@H]1C (some centres not stated)	inactive	inactive	inactive	inactive
C=CC(C)(C)C12Nc3c(ccc4c3OC(C)(C)C=C4)C1(O)CC1C(=O)N3CCCC3C(=O)N12 (configuration not stated)	inactive	inactive	inactive	inactive
C/C=C(\C)C(=O)OC[C@H]1O[C@H](O[C@H]2O[C@H](CO)[C@@H](O)[C@H](O)[C@H]2O[C@@H]2O[C@H](CO)[C@@H](O)[C@H](O)[C@H]2O)[C@H](O[C@@H]2O[C@H](CO)[C@@H](O)[C@H](O)[C@H]2O)[C@@H](O)[C@@H]1O	inactive	inactive	inactive	inactive
COC(=O)C1=CO[C@@H](O[C@@H]2O[C@H](CO)[C@@H](O)[C@H](O)[C@H]2O)[C@@H]2C(C)CC(=O)[C@]12O (some centres not stated)	inactive	inactive	inactive	inactive
COC(=O)C1=CO[C@@H](O[C@@H]2O[C@H](CO[C@@H]3O[C@H](CO)[C@@H](O)[C@H](O)[C@H]3O)[C@@H](O)[C@H](O)[C@H]2O)[C@@H]2C(CO)=CC[C@H]12	inactive	inactive	inactive	inactive
C=C1CCc2occ(C)c2[C@H]2[C@H]1[C@@]13O[C@@]1(C[C@@H](C)[C@H]3OC(C)=O)[C@H]1O[C@@]21C	inactive	inactive	inactive	inactive
C=C1CC[C@@H]2C(C)(C)CCC[C@@]2(C)[C@@H]1CC/C(=C/C(=O)OC)COC(C)=O	inactive	inactive	inactive	inactive
C[C@@H](NC(=O)c1cc(C(=O)N[C@@H](Cc2ccccc2)[C@H](O)CNC2CC2)cc(N(C)S(C)(=O)=O)c1)c1ccccc1	inactive	inactive	inactive	inactive
CC(C)C(O)(CO)CCO[C@@H]1O[C@H](CO[C@H]2OC[C@](O)(CO)[C@H]2O)[C@@H](O)[C@H](O)[C@H]1O (some centres not stated)	inactive	inactive	inactive	inactive
COc1cc(C(C)=O)ccc1O[C@@H]1O[C@H](CO[C@@H]2OC[C@@H](O)[C@H](O)[C@H]2O)[C@@H](O)[C@H](O)[C@H]1O	inactive	inactive	inactive	inactive
O=C(O)CC1CCC(c2ccc(NC(=O)c3nnc(Nc4ccc(F)c(F)c4)o3)cc2)CC1 (configuration not stated)	inactive	inactive	inactive	inactive
CC1(C)CC[C@]2(C(=O)O)CC[C@]3(C)C(=CCC4[C@@]5(C)C[C@@H](O)[C@H](O)[C@@](C)(CO)C5CC[C@]43C)C2C1 (some centres not stated)	inactive	inactive	inactive	inactive
C=CCC1=C[C@]2(OC)[C@H](C)[C@@H](c3ccc(OC)c(OC)c3)O[C@]2(OC)CC1=O	inactive	inactive	inactive	inactive
H-DPPDPDRFYGMM-NH2	inactive	inactive	inactive	inactive
CC(C)CC(NC(=O)OCc1ccccc1)C(=O)NC(CC(C)C)C(=O)NC(CCC(=O)O)C(=O)Nc1ccc2ccccc2c1 (stereo not drawn) (Cbz-Leu-Leu-Glu-βNA; configuration not given here)	inactive	inactive	inactive	inactive
CCC(C)C1NC(=O)C2C(C)CCN2C(=O)C(CC(O)CO)OC(=O)CCNC(=O)C(C)N(C)C(=O)C(C(C)C)N(C)C1=O (configuration not stated)	inactive	inactive	inactive	inactive
CC1=CC[C@@]2(C)CC[C@@](O)(C(C)C)[C@@H]2[C@@H](O)C1	inactive	inactive	inactive	inactive
COc1cc(/C=C/C(=O)O)ccc1O[C@@H]1O[C@H](CO)[C@@H](O)[C@H](O)[C@H]1O[C@@H]1OC[C@](O)(CO)[C@H]1O	inactive	inactive	inactive	inactive
COc1ccc(CCc2nc3cc(-c4c(C)noc4C)ccc3n2C[C@H](C)N2CCOCC2)cc1Cl	inactive	inactive	inactive	inactive
CC1CC(=O)[C@]2(O)C(C(=O)OCCc3ccc(O)c(O)c3)=CO[C@@H](O[C@@H]3O[C@H](CO)[C@@H](O)[C@H](O)[C@H]3O)[C@H]12 (some centres not stated)	inactive	inactive	inactive	2920 nM (active)
COC(=O)C(CC1CCCC1)c1ccc(S(C)(=O)=O)cc1 (configuration not stated)	inactive	inactive	inactive	inactive
CC1=C2CC(=O)C(C)CC/C=C(\C)CC2OC1=O (configuration not stated)	inactive	inactive	inactive	inactive
CC(CCc1ccc(O)cc1)O[C@@H]1O[C@H](CO[C@@H]2OC(CO)[C@H](O)[C@H]2O)[C@@H](O)[C@H](O)[C@H]1O (some centres not stated)	inactive	inactive	inactive	inactive
